# Screening results (PubChem BioAssay)
# Compounds with a hit are over-represented: about 2.9% of the library has one in this group of screens.
# PLCg1 inh: blocks human PLC-gamma1 enzyme activity; P19174; purified PLC-gamma1, fluorogenic substrate, fluorescence; inhibition, % at 12.2 µM; actives 0.84% (n = 370,000); in the data active = inhibition above about 9.5%
# PLC-beta3 inh: blocks human PLC-beta3 enzyme activity; Q01970; Purified PLC-beta3, fluorogenic substrate, fluorescence; inhibition, % at 12.2 µM; actives 0.18% (n = 370,000); in the data active = inhibition above about 11%;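 note: 0% = median of compound wells on plate and 100% = full blocker control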
# ADAM10 inh: inhibitors of human ADAM10; O14672; recombinant ADAM10, EDANS/DABCYL FRET peptide cleavage, 3 h; inhibition, % at 7 µM; actives 0.62% (n = 370,000); AID 720582;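 active = inhibition above a per-campaign cutoff equal to the mean of compounds falling between control-based bounds plus 3 SD, cut at about 20% in these data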;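 note: 0% = DMSO wells while the 100% control is not disclosed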
# Target sequence (O14672 214-748 limits assumed): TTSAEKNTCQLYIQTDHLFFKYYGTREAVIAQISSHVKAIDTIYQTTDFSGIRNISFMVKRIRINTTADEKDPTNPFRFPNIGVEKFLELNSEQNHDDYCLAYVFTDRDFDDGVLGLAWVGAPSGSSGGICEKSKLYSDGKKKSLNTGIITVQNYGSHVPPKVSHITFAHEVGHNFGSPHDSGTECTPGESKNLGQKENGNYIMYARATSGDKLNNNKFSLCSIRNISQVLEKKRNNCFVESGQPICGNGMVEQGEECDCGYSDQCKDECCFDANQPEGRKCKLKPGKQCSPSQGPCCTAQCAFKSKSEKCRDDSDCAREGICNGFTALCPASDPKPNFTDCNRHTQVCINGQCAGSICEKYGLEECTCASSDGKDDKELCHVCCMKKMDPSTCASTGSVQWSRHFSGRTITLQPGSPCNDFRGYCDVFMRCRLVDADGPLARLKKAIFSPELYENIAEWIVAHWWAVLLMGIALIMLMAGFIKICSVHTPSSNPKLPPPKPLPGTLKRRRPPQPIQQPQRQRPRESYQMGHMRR
# ADAM17 inh: ADAM17 inhibition, QFRET primary screen; actives 0.83% (n = 370,000); recombinant ADAM17, EDANS/DABCYL FRET peptide cleavage; P78536; inhibition, % at 6.95 µM;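 active = inhibition above the mean of compounds lying between control limits plus 3 SD, set per campaign, cut at about 8.5% in these data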;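 note: 0% = DMSO-only wells as the low control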
# proKLK7 act: proKLK7 (human) activation, primary screen. purified proKLK7, EDANS-DABCYL substrate fluorescence; 100% is mature enzyme control, 0% vehicle. AID 652039. actives 0.9% (n = 370,000). activation, % at 7 µM;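 active = activation above the mean of all tested compounds plus 3 SD, computed per campaign excluding outliers beyond control limits, cut at about 13% in these data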
# proKLK7 act conf: proKLK7 activation, confirmation; shares compounds with proKLK7 act; purified proKLK7, EDANS-DABCYL substrate fluorescence; scaled: vehicle 0, mature enzyme 100; activation, % at 7 µM; actives 68% (n = 3,200); AID 686949;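 active = activation, as change over the incubation, above the mean of all tested compounds plus 3 SD, cut at about 13% in these data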
# EDANS-DABCYL int: optically interferes with EDANS-DABCYL signal, flagging KLK7 hits. activation, % at 7 µM. EDANS-DABCYL substrate fluorescence interference, no enzyme, 4 h; solvent 0%, active enzyme control 100%. shares compounds with proKLK7 act. AID 686952. actives 80% (n = 3,200);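 active = activation above the all-compound mean plus 3 SD, ignoring values outside control-based bounds, cut at about 4.8% in these data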;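 note: value is the 4 h activation minus the activation read at time zero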
# EDANS interf: counter-screen for kallikrein-7 activators: EDANS-DABCYL interference, dose response. shares compounds with proKLK7 act. EDANS-DABCYL peptide fluorescence interference, no enzyme. EC50, µM. actives 20% (n = 250). AID 720493;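 active = compounds that raise the fluorescence signal in this interference counterscreen, with EC50 at or below 10 µM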;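 note: intact quenched peptide substrate alone read at 355 nm excitation and 520 nm emission; signal is fluorescence gain from T0 to T4 after four hours at room temperature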
# * marks the source's active call; other numbers are inactive results; i = inactive; . = no result shown.
SMILES,PLCg1 inh,PLC-beta3 inh,ADAM10 inh,ADAM17 inh,proKLK7 act,proKLK7 act conf,EDANS-DABCYL int,others
O=C(CCNC(=O)c1ccc(Br)cc1)Nc1ccc(S(=O)(=O)N2CCOCC2)cc1,1,-1,0,0,0,.,.,
CCOC(=O)c1sc(NC(=O)c2ccccc2)cc1C,-41,-57,-332,-112,16*,-1,-1,
COCCn1c(N)c(C#N)c2nc3ccccc3nc21,i,i,i,i,62.2*,59.8*,72.4*,
O=C(Nc1cccc(O)c1)c1cc2nc(-c3ccccc3)cc(-c3ccccc3)n2n1,-66,-79,-115,-21,96*,-63,-116,
COc1ccc(CNS(=O)(=O)/C=C/c2ccccc2CNC(=O)OC(C)(C)C)cc1,-2,-1,4,2,0,.,.,
CC1(C)Cc2c(sc(/N=C/N3CCCCCC3)c2C#N)C(C)(C)N1,1,3,-2,0,0,.,.,
COC(=O)C1CCN(C(=O)CCn2nnc(-c3cccs3)n2)CC1,-3,-5,-4,-3,0,.,.,
Cc1cc(N(CC(=O)NC(C)C)S(C)(=O)=O)ccc1Br,-5,1,2,-8,0,.,.,
COc1cc2c(cc1OC)C(C)=NCC2,i,i,i,i,115.3*,61.8*,77.0*,
Cc1nn(-c2ccccc2)c2c1cc1c(=O)n(C)c(=O)nc-1n2-c1ccccc1F,-149,-206,i,-345,13*,18*,9.1*,EDANS interf=>70
CN(C)CCCNc1oc(-c2ccc(Cl)cc2)nc1C#N,i,i,i,-247.1,34.3*,23.6*,21.1*,
N=c1c(C(=O)NCC2CCCO2)cc2c(=O)n3ccccc3nc2n1Cc1ccco1 (stereo not drawn),i,i,i,-246.0,15.1*,41.1*,37.9*,
Cc1ccc(-c2cc(C(=O)N3CC(C)OC(C)C3)c3ccccc3n2)o1 (stereo not drawn),i,i,i,i,46.2*,64.8*,66.4*,
COc1ccc2cc(/C(C)=N/NC(=O)c3cc(C)oc3C)ccc2c1,-352,-475,i,-436,7,.,.,
COc1ccc(N(CC(=O)Nc2ccc(C)cn2)S(=O)(=O)c2c(C)noc2C)cc1,-2,1,6,1,16*,1,0,
COc1ccccc1C(=O)NC1CCCCN(Cc2cccc(Cl)c2)C1=O (stereo not drawn),-2,-2,1,0,0,.,.,
COc1cc2c(c(OC)c1OC)C(=O)CC2,4,-8,-2,-3,0,.,.,
COc1ccc(OC)c(/C=C/C(=O)N(C)CC(=O)Nc2ccc(C)cc2)c1,i,i,i,-361.9,27.2*,64.5*,68.3*,
CCOC(=O)N1CCC(N2CCCC(C(=O)c3ccc4cc(OC)ccc4c3)C2)CC1 (stereo not drawn),i,i,i,i,69*,-30,-45,
CCN1CCN(C(=S)c2ccc(OC)cc2)CC1,0,-5,-5,-5,0,.,.,
COc1ccc(S(=O)(=O)NCCc2cn3nc(C)c(C)nc3n2)cc1C,i,i,i,-414.9,32.7*,37.0*,45.1*,
CCN1CCN(C(=O)c2ccc(COc3cccc(Cl)c3)o2)CC1,0,-12,7,-3,0,.,.,
COc1cc2c(cc1OC)CN(Cc1nc3ccsc3c(=O)[nH]1)CC2,-381,i,-262,-94,31*,8,13*,
NC(=O)N/N=C/c1cc(Br)ccc1OC(=O)c1ccccc1,-37,-51,-3,-9,17*,14*,13*,
CN1CCN(C(=O)c2ccc(-c3cnc4cccnn34)cc2)CC1,i,i,i,i,67.5*,69.4*,70.3*,
SMILES,PLCg1 inh,PLC-beta3 inh,ADAM10 inh,ADAM17 inh,proKLK7 act,proKLK7 act conf,EDANS-DABCYL int,others
O=C(NCCn1cccn1)C1CCC(=O)N(CCc2ccccc2)C1 (stereo not drawn),-4,-9,-6,-1,0,.,.,
CCOC(=O)[C@]12CCCCC/C=C\1N(Cc1ccc(OC)cc1)C(=O)[C@H]2CC(=O)NCc1ccc(OC)c(OC)c1,2,-2,-3,-2,1,.,.,
O=C(Nc1ccc(C(=O)NCCCN2CCN(c3ccc(F)cc3)CC2)cc1)C1=CSCCO1,0,-7,4,-2,0,.,.,
CCN1CCN(C(=O)c2cc3c(=O)n4ccccc4nc3s2)CC1,i,i,i,i,54.7*,44.4*,56.6*,
C=CCn1c(SCC(=O)Nc2cc(C)on2)nnc1-c1ccccc1F,1,1,-1,1,0,.,.,
Nn1c(SCC(=O)NCC2CCCO2)nnc1-c1ccco1 (stereo not drawn),-2,-5,-4,0,0,.,.,
CCCCCCCCN1C(=O)[C@@H](CC(=O)NCCC(C)C)C[C@@]2(C(=O)OC)C1=C[C@H](COCc1ccccc1)O[C@@H]2C,-4,0,5,2,0,.,.,
CC(=O)NCCC(=O)Nc1cc(S(=O)(=O)N2CCOCC2)ccc1Oc1ccc(F)cc1,-3,-10,-2,0,0,.,.,
CN(C)c1cccc2c(S(=O)(=O)NC(=O)[C@H]3O[C@@H](n4cnc5c(N)ncnc54)[C@H](O)[C@@H]3O)cccc12,i,i,-71,-15,25*,35*,23*,EDANS interf=8.8*
O=C(c1ccc(NC2=NC3CS(=O)(=O)CC3S2)cc1)N1CCN(c2ccccc2F)CC1 (stereo not drawn),1,1,0,-3,0,.,.,
COc1ccc(N(CC(=O)Nc2ccccc2OC)S(=O)(=O)c2ccccc2)cc1Cl,1,-9,13,8,-1,.,.,
Cc1cccn2c(=O)c3cc(C(=O)NCC(C)C)sc3nc12,-46,-80,-183,-66,0,.,.,
COC(=O)C[C@@H]1CC[C@H]2[C@H](COc3ccc(NC(=O)c4ccc(OC)cc4)cc3C(=O)N2C)O1,3,2,-2,-1,0,.,.,
CSCCC(NC(C)=O)C(=O)Oc1ccc2c3c(c(=O)oc2c1)CCCC3 (stereo not drawn),i,i,i,i,52.7*,61.5*,65.8*,
